This passage reports activity (normalised, proliferation) results from PubChem BioAssay AID743366 (National Center for Advancing Translational Sciences (NCATS), 2014).

Non-standard residues stand in square brackets, D forms with d. Residues, ends and D or L forms follow the SMILES beside them. Orn = NCCC[C@H](N)C(=O)O

This test in a line: qHTS profiling of inhibitors of Plasmodium falciparum (HB3) proliferation (acoustic dispense). Particulars: P. falciparum HB3 in erythrocytes, SYBR Green, 72 h; at 49.8 µM (top of the series) unless noted. From the text:
Plasmodium falciparum is a virulent malarial parasite that kills 1-2 million people worldwide each year. Transmitted by mosquitoes, the sporozoite form of the parasite enters the blood stream to infect hepatocytes, where they become merozoites that infect red blood cells (erythrocytes). Within erythrocytes, merozoites begin a […] cycle of growth and division, after which the parasite is released to infect new red blood cells. Gametocytes, which form within erythrocytes as well, circulate in the bloodstream and are ingested by the mosquito, thereby completing the life cycle. To profile malarial isolates for differential chemical responses and to identify inhibitors of malarial growth, an assay that measures P. falciparum growth and replication within erythrocytes was employed. This assay uses a DNA binding fluorescent dye (SYBR Green) to detect parasite DNA following cell lysis. Because mature erythrocytes lack DNA, only Plasmodium-derived DNA is detected.
The SYBR Green viability assay was adapted from a method described previously (Plouffe et al., 2008). For screening 3 ul culture medium was dispensed into 1536 well black clear bottom plates (Aurora Biotechnologies) using a Multidrop Combi (Thermo Fisher Scientific Inc.), 23 nL of compounds in DMSO were added by an acoustic dispenser (EDC Biosystems), and 5 ul of erythrocytes infected with P. falciparum (0.3% parasitemia, 2.5% hematocrit final concentration) were added. The plates were incubated at 37 C in a humidified incubator in 5% CO2 for 72 h, and 2 ul lysis buffer (20 mM Tris HCl, 10 mM EDTA, 0.16% saponin, 1.6% triton X, 10X SYBR Green I supplied as 10,000X […] by Invitrogen) was added to each well. The plates were mixed for 25 sec with gentle shaking and incubated overnight at room temperature in the dark. The following morning, fluorescence intensity at 485(14) nm excitation and 535(25) nm emission wavelengths was measured on an EnVision (Perkin Elmer) plate reader. Plate reads were normalized relative to the control inhibitor (0.29 uM artemisinin) and vehicle (DMSO) wells present on each plate and then corrected by an algorithm using vehicle-only control plates at the beginning and end of the compound plate stack.
In the case of `C=C[C@@H]1CN2CC[C@@H]1C[C@H]2[C@H](O)c1ccnc2ccc(OC)cc12`, the activity (normalised, proliferation) is 0.317%.
For the compound `CC[C@]1(O)C[C@H]2CN(CCC3=c4ccccc4=N[C]3[C@@](C(=O)OC)(c3cc4c(cc3OC)N(C)[C@H]3[C@@](O)(C(N)=O)[C@H](O)[C@]5(CC)C=CCN6CC[C@]43[C@@H]65)C2)C1`, the activity (normalised, proliferation) stood at 2.35%.
In the case of `C1CCC(C(CC2CCCCN2)C2CCCCC2)CC1` (stereo not given), the activity (normalised, proliferation) is -0.0393%.
Turning to `O=C1NC(=O)C(=Cc2ccc3nccc(-c4ccncc4)c3c2)S1`, the activity (normalised, proliferation) came to 0.554%.
Consider `CCN[C@H]1C[C@H](C)S(=O)(=O)c2sc(S(N)(=O)=O)cc21`, for which the activity (normalised, proliferation) is 37.3%.
As to `CCN(CC)Cc1cc(Nc2ccnc3cc(Cl)ccc23)ccc1O`, the activity (normalised, proliferation) was -0.453% [at 23.2 µM].
With `Cc1cn(-c2cc(NC(=O)c3ccc(C)c(Nc4nccc(-c5cccnc5)n4)c3)cc(C(F)(F)F)c2)cn1`, the activity (normalised, proliferation) was found to be 1.32%.
As to `Cn1cc(C2=C(c3c4n(c5ccccc35)CCC(CN)C4)C(=O)NC2=O)c2ccccc21` (stereo not given), the activity (normalised, proliferation) is -0.862%.
Consider `CC(C)Oc1cc(Nc2nc(N[C@@H](C)c3ccc(F)cn3)ncc2Cl)[nH]n1`, for which the activity (normalised, proliferation) came to 2.89%.
With `O[C@H](c1cc(C(F)(F)F)nc2c(C(F)(F)F)cccc12)[C@H]1CCCCN1`, the activity (normalised, proliferation) is 3.25% [at 23.2 µM].
In the case of `CCC(C=C[C@@H]1OC(=O)C=C[C@H]1C)=C[C@H](C)CC=CC(C)=C[C@@H](C)C(=O)[C@@H](C)[C@H](O)[C@@H](C)CC(C)=CC(=O)O`, the activity (normalised, proliferation) is 105% [at 1.88 µM].
With `CCCCN(CCCC)CCC(O)c1cc2c(Cl)cc(Cl)cc2c2cc(C(F)(F)F)ccc12` (stereo not given), the activity (normalised, proliferation) was -0.0223% [at 23.2 µM].
Regarding `C[C@H]1c2cccc(O)c2C(O)=C2C(=O)[C@]3(O)C(O)=C(C(N)=O)C(=O)[C@@H](N(C)C)[C@@H]3[C@@H](O)[C@@H]21`, the activity (normalised, proliferation) is 2.34%.
`C=C[C@@H]1CN2CCC1C[C@@H]2C(O)c1ccnc2ccc(OC)cc12` (stereo not given in full): the activity (normalised, proliferation) came to 1.73%.
`CC[C@H]1OC(=O)[C@H](C)C(=O)[C@H](C)[C@@H](O[C@H]2O[C@H](C)C[C@H](N(C)C)[C@@H]2O)[C@](C)(OC)C[C@@H](C)C(=O)[C@H](C)[C@H]2N(CCCCn3cnc(-c4cccnc4)c3)C(=O)O[C@]12C`: the activity (normalised, proliferation) was 5.95%.
Consider `CS[C@H]1SC[C@@H]2C(=O)N(C)[C@H](C(C)C)C(=O)OC[C@H](NC(=O)c3cnc4ccccc4n3)C(=O)N[C@H](C)C(=O)N(C)[C@@H]1C(=O)N(C)[C@H](C(C)C)C(=O)OC[C@H](NC(=O)c1cnc3ccccc3n1)C(=O)N[C@H](C)C(=O)N2C`, for which the activity (normalised, proliferation) was found to be 1.22%.
In the case of `CCCC[C@@H]1C[C@@H](C(=O)NC([C@H](C)Cl)[C@H]2O[C@H](S)[C@H](O)[C@@H](O)[C@@H]2O)N(C)C1` (stereo not given in full), the activity (normalised, proliferation) was found to be 3.44%.
Next, `FC(F)c1nc2ccccc2n1-c1nc(N2CCOCC2)nc(N2CCOCC2)n1`: 25.3%.
As for `COc1ccc2cc3[n+](cc2c1OC)CCc1cc2c(cc1-3)OCO2`, the activity (normalised, proliferation) is -1.06%.
For `CCCCCCCCCCOc1cc2c(=O)c(C(=O)OCC)c[nH]c2cc1OCC`, the activity (normalised, proliferation) was -0.332%.
`COc1ccc2nc3cc(Cl)ccc3c(Nc3cc(CN4CCCC4)c(O)c(CN4CCCC4)c3)c2n1`: the activity (normalised, proliferation) was -3.23%.
Take `Cc1cn[nH]c1`: the activity (normalised, proliferation) is 39.3%.
In the case of `CCC(=O)N1CCN(c2ccc(-n3c(=O)ccc4cnc5ccc(-c6cnc7ccccc7c6)cc5c43)cc2C(F)(F)F)CC1` it was 0.244%; in that of `C#Cc1cccc(Nc2ncnc3cc(OC)c(OCCCCCCC(=O)NO)cc23)c1`, -0.996%; in that of `CC(C)[C@H](C(=O)Nc1ccc(C(=O)NO)cc1)c1ccccc1`, -0.656%.
In the case of `Cn1c2ccccc2c2c3c(c4c5ccccc5n(CCC#N)c4c21)CNC3=O` it was 106%; in that of `CC(C)C[C@@H]1NC(=O)[C@H](CCCN)NC(=O)[C@H](C(C)C)NC(=O)[C@@H]2CCCN2C(=O)[C@@H](Cc2ccccc2)NC(=O)[C@H](CC(C)C)NC(=O)[C@H](CCCN)NC(=O)[C@H](C(C)C)NC(=O)[C@@H]2CCCN2C(=O)[C@@H](Cc2ccccc2)NC1=O` (cyclo(V[Orn]L[dF]PV[Orn]L[dF]P)), 3.19%.
With `CC(C)n1nc(-c2ccc3oc(N)nc3c2)c2c(N)ncnc21`, the activity (normalised, proliferation) is -0.709%.
As to `CO[C@H]1C=CO[C@@]2(C)Oc3c(C)c(O)c4c(O)c(c(C=NN5CCN(C)CC5)c(O)c4c3C2=O)NC(=O)C(C)=CC=C[C@H](C)[C@H](O)[C@@H](C)[C@@H](O)[C@@H](C)[C@H](OC(C)=O)[C@H]1C`, the activity (normalised, proliferation) is -0.914% [at 16.5 µM].
Take `Nc1ccc(-c2ccc3ncc4ccc(=O)n(-c5cccc(C(F)(F)F)c5)c4c3c2)cn1`: the activity (normalised, proliferation) is -1.37%.
In the case of `CN[C@@H]1C[C@H]2O[C@@](C)([C@H]1OC)n1c3ccccc3c3c4c(c5c6ccccc6n2c5c31)C(=O)N[C@H]4O`, the activity (normalised, proliferation) was -0.206%.
As to `CN(C(=O)OC(C)(C)C)[C@@H](Cc1ccc(O[S+](=O)([O-])c2cccc3cnccc23)cc1)C(=O)N1CCN(C(=O)OCc2ccccc2)CC1`, the activity (normalised, proliferation) was 2.29%.
On to `O=C(Nc1cn[nH]c1-c1nc2ccc(CN3CCOCC3)cc2[nH]1)NC1CC1`, for which the activity (normalised, proliferation) came out at 1.76%.
In the case of `CCNC(=O)c1noc(-c2cc(C(C)C)c(O)cc2O)c1-c1ccc(CN2CCOCC2)cc1` it was 117%.
In the case of `COc1ncnc(NS(=O)(=O)c2ccc(N)cc2)c1OC`, the activity (normalised, proliferation) was determined as 102%.
Next, `CCCCCCOC(=O)C1(O)CC2OC1(C)n1c3ccccc3c3c4c(c5c6ccccc6n2c5c31)C(=O)NC4` (stereo not given): 100% [at 1.88 µM]; `O=C(Nc1ccc([N+](=O)[O-])cc1Cl)c1cc(Cl)ccc1O`: 99.3%.
For `CO[C@@H]1C(N(C)C(=O)c2ccccc2)C[C@H]2O[C@]1(C)n1c3ccccc3c3c4c(c5c6ccccc6n2c5c31)C(=O)NC4=O` (stereo not given in full), the activity (normalised, proliferation) turned out to be 17.3%.
In the case of `Clc1ccc2c(N3CCN(CCCN4CCN(c5ccnc6cc(Cl)ccc56)CC4)CC3)ccnc2c1` it was -2.19% [at 23.2 µM]; in that of `c1cncc(CN2CCC(n3ncc4c(N5CCOCC5)nc(-c5ccc6[nH]ccc6c5)nc43)CC2)c1`, -0.669%.
